MITF inh: inhibitors of human MITF. O75030. AlphaScreen MITF homodimerization, bead proximity signal. inhibition, % at 2.6 µM. hit rate 0.91% among 650,000. AID 1259374; in the data active = inhibition above about 50%;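 note: 0% = vehicle wells with protein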
TEAD-YAP block: TEAD-YAP interaction inhibition; HEK-TIYL cells, TEAD-Gal4/YAP UAS-luciferase luminescence; inhibition, % at 9.12 µM; hit rate 1.4% among 640,000; AID 1259422; in the data active = inhibition above about 32%;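 note: 0% = median of test compound wells and 100% = reference inhibitor wells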
FBW7 activator: activators of human E3 ligase FBW7; hit rate 0.13% among 650,000; Q969H0; AlphaScreen FBW7–phospho-cyclin E peptide binding, activator screen; normalized activity (activation), % at 26.1 µM; in the data active = normalized activity above about 1.9%;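 note: purified mutant Fbw7 with reduced substrate affinity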
Target sequence (Q969H0 whole entry, looked up): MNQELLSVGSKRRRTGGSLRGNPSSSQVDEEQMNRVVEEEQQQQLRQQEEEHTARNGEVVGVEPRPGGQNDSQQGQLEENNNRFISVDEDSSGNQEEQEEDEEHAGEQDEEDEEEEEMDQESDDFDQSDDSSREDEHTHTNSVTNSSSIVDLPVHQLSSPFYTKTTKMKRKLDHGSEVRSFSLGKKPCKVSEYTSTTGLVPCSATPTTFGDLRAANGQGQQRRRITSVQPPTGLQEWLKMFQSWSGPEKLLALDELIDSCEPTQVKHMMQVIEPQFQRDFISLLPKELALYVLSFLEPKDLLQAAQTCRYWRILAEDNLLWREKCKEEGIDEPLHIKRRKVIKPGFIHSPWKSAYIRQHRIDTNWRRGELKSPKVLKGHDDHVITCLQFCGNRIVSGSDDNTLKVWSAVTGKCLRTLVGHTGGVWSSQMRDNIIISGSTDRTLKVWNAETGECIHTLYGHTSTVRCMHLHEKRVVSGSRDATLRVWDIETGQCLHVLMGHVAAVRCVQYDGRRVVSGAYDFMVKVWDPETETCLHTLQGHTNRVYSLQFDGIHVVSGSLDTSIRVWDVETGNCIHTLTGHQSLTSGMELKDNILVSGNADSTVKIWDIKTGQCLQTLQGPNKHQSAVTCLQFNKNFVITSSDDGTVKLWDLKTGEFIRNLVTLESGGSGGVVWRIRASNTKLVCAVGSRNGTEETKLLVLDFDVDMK
GPR151 activ: human GPR151 activation. Q8TDV0. PathHunter beta-arrestin GPR151 cells, luminescence. activation, % at 11.2 µM. hit rate 1% among 650,000; in the data active = activation above about 4.9%;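 note: 0% = median of compound wells and 100% = cells with positive control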
Numbers without * were called inactive. Rows were chosen to be rich in hits. Some 3.5% of all compounds tested hit in one or more screens of this group.

SMILES | MITF inh | TEAD-YAP block | FBW7 activator | GPR151 activ
Cc1ccc2c(c1)c(=O)c1ccccc1n2CCCC(=O)Nc1ccc(Br)cc1C | -7 | 2 | 0 | 0
COc1cc(CNc2ccc(N(C)C)cc2)ccc1OCC(=O)NC(C)(C)C | 15 | 37* | 0 | 1
COc1ccc(C)cc1S(=O)(=O)n1c(C)nc2ccccc21 | -1 | -14 | 0 | -1
CCCCC(=O)NC(c1ccccc1OC)c1cc([N+](=O)[O-])c2cccnc2c1O (centres undefined) | 51* | 28 | 0 | -1
CCN(CC)C(=O)Cn1c(C)c(C#N)c2ccccc21 | 18 | 3 | 1.9* | 0
C/C(=N/NC(=O)c1n[nH]c2c1CCC2)c1cccc(O)c1 | -1 | 40* | 0 | 1
Oc1c(CN2CCOCC2)ccc2cccnc12 | 95* | 16 | -1 | 1
O=C(Nc1cnc2cnc(-c3ccc(N4CCOCC4)cc3)cn12)C1CCOC1 (centres undefined) | 6 | -18 | 2.4* | -1
COc1cc(-c2ccc(NC(=O)C3CCCO3)c(OC)c2)ccc1NC(=O)C1CCCO1 (centres undefined) | -4 | -7 | 0 | 4
O=[N+]([O-])c1cc2c(cc1C=Nc1ccc(O)cc1)OCO2 | 53* | 7 | 0 | -2
CCOc1ccc(S(=O)(=O)Nc2cc3c4c(oc3c3ccccc23)CCCC4)cc1 | -9 | 49* | 0 | -1
NC(CCCc1ccccc1)c1ccc2c(c1)OCCO2 (centres undefined) | 22 | 55* | 1 | 1
CCOC(=O)c1cnn(-c2ccccc2Cl)c1CNCc1csc(C)n1 | -4 | 4 | 0 | 4
CCN(CC(=O)Nc1cccc(OC)c1)c1ccc(C(N)=O)cc1[N+](=O)[O-] | 0 | -5 | 0 | -1
COc1cccc(CNC(=O)CCC(=O)N2CC(C)Oc3ccc(C)cc32)c1OC (centres undefined) | 10 | 8 | 0 | 0
CCC(=O)NC(c1ccccc1Cl)c1cc([N+](=O)[O-])c2cccnc2c1O (centres undefined) | 72* | 3 | -1 | -1
O=C(Cc1ccc(Cl)cc1)Nc1nnc(C(F)(F)F)s1 | 2 | 5 | 0 | 0
CC(C)n1cnc2c(NCc3nc4ccccc4[nH]3)nc(Nc3ccncn3)nc21 | -8 | 86* | 0 | 3
C=CCn1c2ccccc2n2cc(-c3ccc(-c4ccccc4)cc3)nc12 | -3 | -3 | 1 | -1
CN(C)c1ccc(/C=C(\C#N)c2ccccn2)cc1 | 13 | 91* | 0 | -10
CCc1ccccc1NC1C=CS(=O)(=O)C1 (centres undefined) | 14 | 34* | 0 | 1
COc1cc(/C=C(\C(=O)c2ccc(C)cc2)c2nc3ccccc3o2)cc(OC)c1OC | 8 | 69* | 0 | 1
COc1cccc2c1C(=O)c1c(O)c3c(c(O)c1C2=O)C[C@@](O)(C(=O)CO)C[C@@H]3O[C@H]1C[C@H](N)[C@@H](O)[C@H](C)O1 | 30 | 62* | 0 | 0
Cc1ccc2[nH]c(=O)c(CN(CC3COCCO3)C(=O)Nc3ccccc3Cl)cc2c1 (centres undefined) | 3 | 37* | 0 | -1
Cn1nnc(-c2ccc(Nc3nccc(-c4cc(C#N)cc(N5CCCC(O)C5)c4)n3)cc2)n1 (centres undefined) | 0 | 63* | 0 | 1
SMILES | MITF inh | TEAD-YAP block | FBW7 activator | GPR151 activ
CN1CCN(CC(=O)N2c3ccccc3Sc3ccc(C(F)(F)F)cc32)CC1 | -6 | 2 | 0 | 2
COc1cc(CNC(=O)Cn2nc(C(F)(F)F)c(Br)c2C)cc(OC)c1 | 20 | 3 | 0 | 0
O=C(Cc1ccc(Br)cc1)c1ccc(O)cc1O | -1 | -17 | 0 | 0
Nc1ccc(-c2nc3ccc(C(=O)O)cc3[nH]2)cc1 | -6 | 36* | 0 | -8
Cc1cccc(NC(=O)c2cc(Cl)ccc2[N+](=O)[O-])c1 | 0 | 45* | 0 | -1
COc1cc(NC(=O)C(c2ccccc2)c2ccccc2)c(OC)cc1NC(C)=O | 9 | -7 | 0 | 0
CC(C)(C)NS(=O)(=O)c1ccc(Cc2ccc(S(=O)(=O)NC(C)(C)C)cc2)cc1 | -4 | 37* | 0 | -1
COc1ccc(C(=O)Nc2cnc3ccccc3c2)cc1 | -2 | 84* | 0 | -8
CC1CC(C)(C)NC(=S)N1CCC(=O)Nc1ccc(F)c(F)c1 (centres undefined) | -2 | -12 | 0 | -1
COC(=O)c1nn(-c2ccc(F)cc2)cc1O | -8 | -17 | 0 | -4
Cc1cc([N+](=O)[O-])nn1CC(=O)NCc1ccc(F)cc1C(F)(F)F | 10 | 44* | 0 | -1
CCN1/C(=C/c2ccc3ccccc3[n+]2CC)Sc2ccc(OC)cc21 | 18 | 90* | 0 | 1
CCS(=O)(=O)c1ncc(Cl)c(C(=O)Nc2ccccc2F)n1 | -3 | -6 | 0 | 0
Cc1cccc(NC(=O)c2cccc(C)c2N2CCC3(CC2)OCCO3)n1 | 1 | -3 | 0 | 0
CC(=O)N1CCc2c(sc(NC(=O)/C=C/c3cccs3)c2C#N)C1 | 9 | 58* | 0 | 0
CCCNc1ccc2ncc(-c3cccc(NC(C)=O)c3)n2n1 | 6 | 56* | 1 | 1
Cc1cc(C(=O)Nc2c(C)nn(Cc3c(Cl)cccc3Cl)c2C)no1 | 0 | 33* | 0 | 0
CCn1nc(-c2ccc(OC)cc2)nc2c(=O)n(C)c(=O)nc1-2 | 7 | 96* | 0 | -9
C=C1c2ccc(C)cc2NC(=O)N1CC | -17 | 7 | 0 | 0
COc1ccccc1C(=O)NNC(=O)C(OC)c1ccccc1 (centres undefined) | -9 | 6 | 0 | 0
COc1ccc2c(c1)c1c3n2CCN(Cc2ccccc2)C3=[N+](C)CC1 | 1 | 42* | 0 | 3
c1cn2cc(Cc3nnc4n3CCCCC4)nc2s1 | 5 | -2 | -1 | -1
N#Cc1ccc(OCC(=O)OCc2ccc(Br)cc2)cc1 | 13 | 1 | 0 | 0
N#Cc1c(NC(=O)c2cccc3ccccc23)sc2c1CCC2 | -11 | 58* | 0 | -1
O=C(NCCc1ccccc1)c1ccccc1Cl | 3 | 33* | 0 | -4
SMILES | MITF inh | TEAD-YAP block | FBW7 activator | GPR151 activ
CCCOc1ccc(-c2ccc(-c3nc(-c4ccccc4Cl)no3)cc2)cc1 | 2 | -2 | 0 | -1
CCS(=O)(=O)c1ncc(Cl)c(C(=O)Nc2ccc(OC)c(Cl)c2)n1 | 16 | 50* | 1 | -2
COc1ccc2cc3cc(C(=O)N4CCCCC4C)oc3nc2c1 (centres undefined) | -6 | 36* | 0 | -3
CC(C)[C@H](Cn1nc(C2CC2)ccc1=O)NC(=O)c1nccc2ccccc12 | -1 | 1 | 0 | -1
COc1ccc(/C=C2\SC(=S)N(c3ccc(O)c(C(=O)O)c3)C2=O)cc1 | 0 | 6 | 0 | -1
CC(=O)Oc1ccc(-c2cccc(C(=O)Nc3cccc4ccccc34)c2)cc1 | 3 | 3 | 0 | 0
Cc1cc(/C=N/NC(=O)c2cccc(N(C)C)c2)c(C)n1-c1cc(C(=O)O)cc(C(=O)O)c1 | 52* | -26 | 0 | -1
CN1C(=O)N(CC(=O)Nc2cccc(I)c2)C(=O)C12CCCCC2 | 9 | -8 | 0 | -1
O=C(Nc1ccc(N2CCOCC2)cc1)c1ccnc(NCCN2CCOCC2)c1 | 29 | 8 | 0 | -1
Cc1ccc(N(CC(=O)NCc2ccccc2C)S(C)(=O)=O)cc1C | 8 | 1 | 0 | 2
COc1ccc(CN2CCc3cc(OC)c(OC)cc3C2)cc1 | 18 | 0 | 1 | -1
